# Test results reported in PubChem BioAssay (EPA / NIEHS).
# “And” between values parts separate entries of the source, which are not always exact repeats. Equal entries are not always repeated. The source made the active and inactive calls. How the source made its calls: active means hit-call score of the fitted dose curve at least 0.9, where 1 is the maximum; inactive means score below 0.9.
# Columns and labels:
# [1] = target: Transcription factor E2F1 (Homo sapiens) (UniProt Q01094); assay: ATG_E2F_CIS: Attagene CIS-FACTORIAL HepG2 Assay for human E2F Transcription Factor 1 (AID 2282935); details: HepG2 Attagene cis-reporter, E2F reporter RNA transcripts; actives raise or lower the signal
# Summary of the method: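 Liver-derived HepG2 cells expressing transfected promoter-driven reporter units received test chemical for 24 hours. Signal gains or losses were fitted bidirectionally against DMSO.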
# [2] = ATG_E_Box_CIS: Attagene CIS-FACTORIAL HepG2 Assay for human Enhancer Box (E-box) (AID 2282936); details: HepG2 E-box cis-reporter transcription, actives raise or lower the signal
# Summary of the method: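 In this cell-based setup, HepG2 cells bearing transfected promoter-driven reporter units were exposed to chemicals for 24 h; reporter transcripts were amplified, 6-FAM-labelled, cut with HpaI and sized by capillary electrophoresis.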
# [3] = ATG_M_61_CIS: Attagene CIS-FACTORIAL HepG2 Assay for M61 Transcription Factor (Internal Marker) (AID 2282937); details: HepG2 Attagene CIS-FACTORIAL M61 internal marker reporter; actives raise or lower the signal
# Summary of the method: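 Readout is reporter mRNA by RT-PCR, fluorescent primer extension and capillary electrophoresis, with gain or loss fitted relative to DMSO. Transfected HepG2 cells carrying endogenous-TF-driven cis reporters were exposed to chemicals for 24 hours.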
# [4] = ATG_EGR_CIS: Attagene CIS-FACTORIAL HepG2 Assay for human Early Growth Response 1 (EGR1) (AID 2282938); details: HepG2 Attagene CIS-FACTORIAL EGR reporter mRNA; actives raise or lower the signal
# Summary of the method: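 After 24 h compound exposure, RNA from reporter-transfected HepG2 cells was reverse-transcribed, PCR-amplified, fluorescently labelled and resolved by capillary electrophoresis. EGR1 reporter transcript changes, up or down, were fitted against DMSO, reflecting endogenous transcription-factor activity.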
# [5] = ATG_M_19_CIS: Attagene CIS-FACTORIAL HepG2 Assay for M19 Transcription Factor (Internal Marker) (AID 2282939); details: HepG2 Attagene CIS-FACTORIAL M19 internal marker reporter; actives raise or lower the signal
# Summary of the method: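 Background-control endpoint from a multiplexed HepG2 reporter panel. Cells carrying cis-regulated reporter constructs are treated 24 h, then reporter transcripts are amplified, fluorescently labelled and sized by capillary electrophoresis. DMSO defines baseline.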
# [6] = ATG_ERE_CIS: Attagene CIS-FACTORIAL HepG2 Assay for Estrogen Response Element (ERE) (AID 2282940); details: HepG2 ERE cis-reporter, Attagene RNA transcript; actives raise or lower the signal
# Summary of the method: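 Cells used were human hepatoma HepG2, transfected with multiple reporter transcription units under cis-regulatory promoters. Reporter mRNA, read 24 h post-dosing via fluorescent RT-PCR products on capillary electrophoresis, was fitted bidirectionally relative to DMSO.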
# [7] = ATG_Ets_CIS: Attagene CIS-FACTORIAL HepG2 Assay for human Erythroblast Transformation Specific (ETS) (AID 2282941); details: HepG2 ETS cis-reporter transcription, actives raise or lower the signal
# Summary of the method: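 RT-PCR/capillary electrophoresis fluorescence read-out of reporter mRNA; HepG2 transient multi-reporter transfection; 24 h compound exposure; gain or loss of signal fitted bidirectionally relative to DMSO.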
# [8] = target: Hepatocyte nuclear factor 3-beta (Homo sapiens) (UniProt Q9Y261); assay: ATG_FoxA2_CIS: Attagene CIS-FACTORIAL HepG2 Assay for human Forkhead box A2 (FOXA2) (AID 2282942); details: HepG2 cis-reporter transcription factor activity, 24 h; actives raise or lower the signal
# Summary of the method: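 Endogenous transcription factor activity is captured via cis-element-driven reporter transcripts in transfected HepG2. Total RNA taken at 24 h post-dosing; labelled RT-PCR products resolved by capillary electrophoresis. Gain or loss fitted versus DMSO.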
# [9] = ATG_FoxO_CIS: Attagene CIS-FACTORIAL HepG2 Assay for human Forkhead box O (FoxO) (AID 2282943); details: HepG2 Attagene cis-reporter, FoxO element, mRNA; actives raise or lower the signal
# Summary of the method: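 HepG2 cells transiently transfected with cis-element-driven reporter units report endogenous FoxO activity. After 24 h chemical exposure, reporter mRNA quantified by RT-PCR, fluorescent labeling, HpaI digestion and capillary electrophoresis; bidirectional fit versus DMSO.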
# [10] = ATG_GATA_CIS: Attagene CIS-FACTORIAL HepG2 Assay for human GATA Binding Protein (AID 2282944); details: HepG2 GATA cis-element reporter, Attagene multiplex mRNA; actives raise or lower the signal
# Summary of the method: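 Endogenous transcription factor activity was captured through cis-promoter-driven reporters in transfected HepG2 cells. After 24 h exposure, reporter transcripts were quantified by RT-PCR with fluorescent capillary electrophoresis, and responses fitted both directions against DMSO.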
# Chain of Hepatocyte nuclear factor 3-beta (Homo sapiens) (Q9Y261 whole entry, looked up): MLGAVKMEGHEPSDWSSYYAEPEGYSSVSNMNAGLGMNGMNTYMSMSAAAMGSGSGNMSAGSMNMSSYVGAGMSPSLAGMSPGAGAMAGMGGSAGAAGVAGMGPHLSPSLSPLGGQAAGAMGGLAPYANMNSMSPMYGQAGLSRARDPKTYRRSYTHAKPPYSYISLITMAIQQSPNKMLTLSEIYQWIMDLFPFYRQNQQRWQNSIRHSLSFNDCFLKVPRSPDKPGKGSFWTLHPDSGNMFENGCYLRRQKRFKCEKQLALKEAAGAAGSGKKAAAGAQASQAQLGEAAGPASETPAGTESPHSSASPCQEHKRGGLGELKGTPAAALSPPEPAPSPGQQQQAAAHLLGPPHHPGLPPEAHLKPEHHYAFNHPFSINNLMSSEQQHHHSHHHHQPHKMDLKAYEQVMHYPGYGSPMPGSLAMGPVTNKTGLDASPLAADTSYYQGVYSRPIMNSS
# Chain of Transcription factor E2F1 (Homo sapiens) (Q01094 whole entry, looked up): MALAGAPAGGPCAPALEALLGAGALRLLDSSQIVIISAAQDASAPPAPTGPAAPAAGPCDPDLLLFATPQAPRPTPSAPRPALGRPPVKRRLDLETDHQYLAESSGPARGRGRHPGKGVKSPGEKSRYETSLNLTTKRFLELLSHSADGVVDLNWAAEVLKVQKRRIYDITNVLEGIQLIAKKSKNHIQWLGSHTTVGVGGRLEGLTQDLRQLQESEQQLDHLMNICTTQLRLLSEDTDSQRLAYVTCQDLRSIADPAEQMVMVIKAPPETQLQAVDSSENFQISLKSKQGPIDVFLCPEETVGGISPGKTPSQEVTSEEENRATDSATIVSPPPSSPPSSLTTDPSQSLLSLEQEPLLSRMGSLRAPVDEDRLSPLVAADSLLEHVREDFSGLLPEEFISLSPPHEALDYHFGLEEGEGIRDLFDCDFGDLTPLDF
SMILES,outcome [1],outcome [2],outcome [3],outcome [4],outcome [5],outcome [6],outcome [7],outcome [8],outcome [9],outcome [10],AC50 [4],AC50 [6],AC50 [1],AC50 [2],AC50 [7],AC50 [8],AC50 [10],AC50 [9]
c1ccc2cc3ccccc3cc2c1,inactive,inactive,inactive,inactive,inactive,inactive,inactive,inactive,inactive,inactive,–,–,–,–,–,–,–,–
O=c1[nH]cnc2c1ncn2[C@H]1CC[C@@H](CO)O1,inactive,inactive,inactive,inactive,inactive,inactive,inactive,inactive,inactive,inactive,–,–,–,–,–,–,–,–
c1ccc(C(O[C@@H]2CCCN(CCc3ccc4c(c3)OCO4)C2)c2ccccc2)cc1,inactive,inactive,inactive,–,inactive,–,inactive,inactive,inactive,inactive,33 µM (active),13.8 µM (active),–,–,–,–,–,–
CCCCCCCC1CCC(=O)O1 (configuration not stated),inactive,inactive,inactive,inactive,inactive,inactive,inactive,inactive,inactive,inactive,–,–,–,–,–,–,–,–
Cc1cccc(O)c1C,inactive,inactive,inactive,inactive,inactive,–,inactive,inactive,inactive,inactive,–,59.3 µM (active) and 59.6 µM (active),–,–,–,–,–,–
CCCCCCCCCCCCCCO,–,–,inactive,inactive,inactive,inactive,–,–,inactive,–,–,–,158 µM (active),129 µM (active),159 µM (active),138 µM (active),179 µM (active),–
NNC(=O)c1ccncc1,inactive,inactive,inactive,inactive,inactive,–,inactive,inactive,inactive,inactive,–,26.6 µM (active),–,–,–,–,–,–
CCOc1ccc2[nH]cc(C(=O)NCc3ccccc3)c(=O)c2n1,inactive,inactive,inactive,inactive,inactive,inactive,inactive,inactive,inactive,inactive,–,–,–,–,–,–,–,–
OC[C@H]1O[C@@H]2O[C@H]3[C@H](O)[C@@H](O)[C@@H](O[C@H]4[C@H](O)[C@@H](O)[C@@H](O[C@H]5[C@H](O)[C@@H](O)[C@@H](O[C@H]6[C@H](O)[C@@H](O)[C@@H](O[C@H]7[C@H](O)[C@@H](O)[C@@H](O[C@H]1[C@H](O)[C@H]2O)O[C@@H]7CO)O[C@@H]6CO)O[C@@H]5CO)O[C@@H]4CO)O[C@@H]3CO,inactive,inactive,inactive,inactive,inactive,inactive,inactive,inactive,inactive,inactive,–,–,–,–,–,–,–,–
OC(Cn1cncn1)(Cn1cncn1)c1ccc(F)cc1F,inactive,inactive,inactive,inactive,inactive,inactive,inactive,inactive,inactive,inactive,–,–,–,–,–,–,–,–
Cc1ccc(S(=O)(=O)NC(=O)NN2CCCCCC2)cc1,inactive,inactive,inactive,inactive,inactive,inactive,inactive,inactive,inactive,inactive,–,–,–,–,–,–,–,–
CCCCCCCCCCCCCCCCOS(=O)(=O)O,inactive,–,inactive,inactive,inactive,inactive,inactive,inactive,inactive,inactive,–,–,–,25.8 µM (active),–,–,–,–
O=C(O)c1ccc2c(c1)nc(C(=O)NC1CCN(C3CC3)CC1)n2Cc1cc(-c2ccc(Cl)s2)on1,inactive,inactive,inactive,inactive,inactive,inactive,inactive,inactive,inactive,inactive,–,–,–,–,–,–,–,–
CCCCN1C(=O)[C@@H]([C@H](O)C2CCCCC2)NC(=O)C12CCN(Cc1ccc(Oc3ccc(C(=O)O)cc3)cc1)CC2,inactive,inactive,inactive,inactive,inactive,inactive,inactive,inactive,inactive,inactive,–,–,–,–,–,–,–,–
CCCc1ccccc1,inactive,inactive,inactive,inactive,inactive,inactive,inactive,inactive,inactive,inactive,–,–,–,–,–,–,–,–
NC(=O)NN=Cc1ccc([N+](=O)[O-])o1,inactive,–,inactive,inactive,inactive,inactive,inactive,inactive,inactive,inactive,–,–,–,113 µM (active),–,–,–,–
CCn1nc(C)c2c1C(=O)NCC(c1ccc(O)cc1)=N2,inactive,inactive,inactive,inactive,inactive,inactive,inactive,inactive,inactive,inactive,–,–,–,–,–,–,–,–
CCCCCOC(C)=O,inactive,inactive,inactive,inactive,inactive,inactive,inactive,inactive,inactive,inactive,–,–,–,–,–,–,–,–
OC(CCl)CCl,inactive,inactive,inactive,inactive,inactive,inactive,inactive,inactive,inactive,inactive,–,–,–,–,–,–,–,–
CCN(CC)C(=S)SSC(=S)N(CC)CC,inactive,–,inactive,–,inactive,inactive,–,–,–,–,125 µM (active),–,–,18.9 µM (active),158 µM (active),–,158 µM (active),152 µM (active)
CC(=O)c1ccccc1,inactive,inactive,inactive,inactive,inactive,inactive,inactive,inactive,inactive,inactive,–,–,–,–,–,–,–,–

SMILES,outcome [1],outcome [2],outcome [3],outcome [4],outcome [5],outcome [6],outcome [7],outcome [8],outcome [9],outcome [10],AC50 [4],AC50 [6],AC50 [1],AC50 [2],AC50 [7],AC50 [8],AC50 [10],AC50 [9]
OCCC(F)(F)C(F)(F)C(F)(F)C(F)(F)F,inactive,inactive,inactive,inactive,inactive,inactive,inactive,inactive,inactive,inactive,–,–,–,–,–,–,–,–
O=C(O)c1cccc(C[C@@H]2COc3ccc(OCc4nc5cc(F)ccc5s4)cc3[C@@H]2O)c1,inactive,–,inactive,inactive,inactive,inactive,inactive,inactive,inactive,inactive,–,–,–,66.9 µM (active),–,–,–,–
CCCCCCCCCC,inactive,inactive,inactive,inactive,inactive,inactive,inactive,inactive,inactive,–,–,–,–,–,–,–,0.033 µM (active),–
CCCC(CCC)C(=O)O,inactive,inactive,inactive,inactive,inactive,inactive,inactive,–,inactive,inactive,–,–,–,–,–,–,–,–
CCOC(N)=O,inactive,inactive,inactive,inactive,inactive,inactive,inactive,inactive,inactive,inactive,–,–,–,–,–,–,–,–
O=S(=O)(O)CCC(F)(F)C(F)(F)C(F)(F)C(F)(F)C(F)(F)C(F)(F)F,inactive,inactive,inactive,inactive,inactive,inactive,inactive,inactive,inactive,inactive,–,–,–,–,–,–,–,–
Cn1c(=O)c2[nH]cnc2n(C)c1=O,inactive,inactive,inactive,inactive,inactive,inactive,inactive,inactive,inactive,inactive,–,–,–,–,–,–,–,–
FC(F)=C(F)C(F)(F)C(F)(F)C(F)(F)C(F)(F)C(F)(F)C(F)(F)F,inactive,inactive,inactive,inactive,inactive,inactive,inactive,inactive,inactive,inactive,–,–,–,–,–,–,–,–
Cc1nccn1-c1ccc(Sc2cccc(C3(C(N)=O)CCOCC3)c2)cc1,inactive,inactive,inactive,–,inactive,inactive,–,inactive,–,inactive,4.56 µM (active),–,–,–,4.05 µM (active),–,–,3.15 µM (active)
CC(C)C(=O)Nc1ccc([N+](=O)[O-])c(C(F)(F)F)c1,inactive,inactive,inactive,inactive,inactive,inactive,inactive,inactive,inactive,inactive,–,–,–,–,–,–,–,–
CCCCCCCC/C=C\CCCCCCCC(=O)OC[C@@H](O)[C@H]1OC[C@H](O)[C@H]1O,inactive,inactive,inactive,inactive,inactive,inactive,inactive,inactive,inactive,inactive,–,–,–,–,–,–,–,–
CCCOc1ccc(S(=O)(=O)N2CCN(CC)CC2)cc1-c1nc2c(CC)n(Cc3ccccn3)nc2c(=O)[nH]1,inactive,inactive,inactive,–,inactive,inactive,inactive,inactive,inactive,inactive,22.2 µM (active),–,–,–,–,–,–,–
CNC(C)=O,inactive,inactive,inactive,inactive,inactive,inactive,inactive,inactive,inactive,inactive,–,–,–,–,–,–,–,–
FC(F)(F)C(F)(F)C(F)(F)C(F)(F)C(F)(F)C(F)(F)I,inactive,inactive,inactive,inactive,inactive,–,inactive,inactive,inactive,inactive,–,24 µM (active) and 27.1 µM (active),–,–,–,–,–,–
Cn1cc[nH]c1=S,inactive,inactive,inactive,inactive,inactive,inactive,inactive,–,inactive,inactive,–,–,–,–,–,–,–,–
O=C(Cl)C(F)(F)C(F)(F)C(F)(F)C(=O)Cl,inactive,inactive,inactive,inactive,inactive,inactive,inactive,inactive,inactive,inactive,–,–,–,–,–,–,–,–
CCc1cccc(CC)c1N,inactive,inactive,inactive,inactive,inactive,inactive,inactive,inactive,inactive,inactive,–,–,–,–,–,–,–,–
O=C(NO)C1(NS(=O)(=O)c2ccc(Oc3ccc(F)cc3)cc2)CCOCC1,inactive,inactive,inactive,inactive,inactive,inactive,inactive,inactive,inactive,inactive,–,–,–,–,–,–,–,–
CCCCCCOC(=O)CC(CC(=O)OCCCCCC)(OC(=O)CCC)C(=O)OCCCCCC,inactive,inactive,inactive,inactive,inactive,inactive,inactive,inactive,inactive,inactive,–,–,–,–,–,–,–,–
NC(=O)N1c2ccccc2C=Cc2ccccc21,inactive,inactive,inactive,inactive,inactive,–,inactive,inactive,inactive,inactive,–,49.9 µM (active),–,–,–,–,–,–
OCCNCCO,inactive,inactive,inactive,inactive,inactive,inactive,inactive,inactive,inactive,inactive,–,–,–,–,–,–,–,–
